Test results published in article PMC13494018.

B1: d4r5_design_ppi_63_dldesign_0_cycle1_af2pred (protein)
chain: SLAEEAEKKLKEYAALRIEAGDLSEEEAKKTFKEIAKEAKELAKKLEADPNAKEVAKKAKKLAGAAESAAKAIEKA
B2: d4r5_design_ppi_266_dldesign_0_cycle1_af2pred (protein)
chain: GEEAKKALELAKKAVEEAKRGLALAKAGKLEEAAKELQKARELMAEALALGKKNPEVLEEVKKLAKEVKELIREAMEEAKKHR
B3: d4r5_design_ppi_147_dldesign_0_cycle1_af2pred (protein)
chain: SVQERARLAAKATRAAHKAKVAAKKIIELGGDKEKAKKLAKEAEKALEKAEEAMADPSKLEELKKATEEAEKLAKEALKEYEKLLA
B4: d4r5_design_ppi_320_dldesign_0_cycle1_af2pred (protein)
chain: ATPEEQKKESDYFKEVQKLAKEKAEAAAADPEAKQLALNLPLAAADPEEGKKVAAQVDKRLAALKAAKAAAAA
B5: d4r5_design_ppi_302_dldesign_0_cycle0_af2pred (protein)
chain: SEAEKLYAEALQYANIAKSAYEVNKEAGKEEYKEAKKYVEKLKEVDPEKGEEAEKEVEEKKAEAEKEYEKK
B6: d4r5_design_ppi_153_dldesign_0_cycle0_af2pred (protein)
chain: LLEEVKKLSEEALKLAKEAKETGSEELREKAREKAKEALELGKKDPEALKIASEATQKMLEIWAEGKAKKNK
B7: d4r5_design_ppi_37_dldesign_0_cycle0_af2pred (protein)
chain: GGAVDQVVDNVAKAVGAEAGARIRAAYEEGPEKAIATLEELAARLAAEDPELGAKAAKAARVLRSIVEDEKR
B8: d4r5_design_ppi_312_dldesign_0_cycle1_af2pred (protein)
chain: DFEEAKKKAEEALKKLEELAKELGEEGKKLYEYAKKKFEKYSDDAASVEAAYYIIKGAYKKAEELLKEKKEKKKKEE
B9: d4r5_design_ppi_73_dldesign_0_cycle0_af2pred (protein)
chain: MKAVEELKERAKRRLKEAEEKHKENPLKGAAQAYAAAEYVKNFAEAAAKKYPEYKEELLAAGKEYAKELEEKAKEFEEEAKKLA
B10: d4r5_design_ppi_48_dldesign_0_cycle0_af2pred (protein)
chain: KAEELFKKGLELVKEGIESEDKEKGKELVKKGSVLFREGLLEKYSEEPASEVVKIAQKIHEEWEKLLEEEFKKK
B11: d4r5_design_ppi_205_dldesign_0_cycle1_af2pred (protein)
chain: GEEEAKKAKEKAKKEAKELTDLVDEVAALSGAEAARAYAEKRAKNLVEKAAKEGPEAEKAAKEAAEKILKRAEEIAKAEA
B12: d4r5_design_ppi_266_dldesign_0_cycle0_af2pred (protein)
chain: HMLKKLALEKAKEALEKAKEGLKLAKEGKLEEAAKKLQEARELKAEALSLGKKEKSIKKIIEEKAKEVKKIIKEAQKEAKKKK
B13: d4r5_design_ppi_307_dldesign_0_cycle0_af2pred (protein)
chain: SAEKKAREESEKLREELRKKKEEAIARVKAYLAEKAKKDPSKAAEYEAKAKEVEAGGSGTATAALKEVKAEEAAEAAAKAAAA
B14: d4r5_design_ppi_251_dldesign_0_cycle1_af2pred (protein)
chain: MEKLKEIEEAAKKKLEEGAKKGEEAFKKAITEANLLAASDPEYSKEARAAVKKLAKEKKKELEEKKKKEEEEKKLK
B15: d4r5_design_ppi_239_dldesign_0_cycle0_af2pred (protein)
chain: MGKELQKLADEANKKAKAIAKTLKENLKLAKELSPELAKEAEAAKKALAAARLTFADDLEKGKEELKAVEKDVEALKAKIEKAAA
B16: d4r5_design_ppi_142_dldesign_0_cycle0_af2pred (protein)
chain: MEEKRLEALKSQVEHAGEAAEKYGKELGEEEVKKARELKEKALKASAEEARELLKELRKFGKELKKKVEAKKAA
B17: d4r5_design_ppi_292_dldesign_0_cycle1_af2pred (protein)
chain: SMAKELSEALREAVRAAREAVETRGEEVKEEMVELVYKAFDSDLEETKKIAEEIKRRAEEAREERRRRLE
B18: d4r5_design_ppi_147_dldesign_0_cycle0_af2pred (protein)
chain: SITERAKLAAEATRAAHRAEAAAKELIKLGGDKKEAEKLRKEAKKALEKAEEAAAKPEKLEELKKETEKAKKIAEEAKKELEELKK
B19: d4r5_design_ppi_292_dldesign_0_cycle0_af2pred (protein)
chain: MKAKETAKALREAVKAAQEAVKAKGEEVKPEMSKLLEEAASSDAEETKKIAEEIKKKAKEVKEEKKKEEE
B20: d4r5_design_ppi_255_dldesign_0_cycle0_af2pred (protein)
chain: SEVEETKKKLAEASAELSELAAEADANPALAAAGKLAREALKKARELGKEGEENPEKALELYKKALEYAEKALKEVKALIEKAK
B21: d4r5_design_ppi_284_dldesign_0_cycle1_af2pred (protein)
chain: AAAEVQAKLEAAAKKAEELAKDPALKEAAEAAAKALTAAKSLPPEEAAPALVATNNALQDARFEATEKAFK
B22: d4r5_design_ppi_305_dldesign_0_cycle0_af2pred (protein)
chain: MEEKLKKEVEEALKKAEKAAKEAKASGDVKALKEAAMKANEAAAEARAYAAKSKDKETKKFAEEAAKKALELAKETVEAAKKAA
B23: d4r5_design_ppi_185_dldesign_0_cycle1_af2pred (protein)
chain: NEEALKKALEEAKKLVEEAGKKAGPEVQEKADRLIKVSERKRKLDPEAGALQGIFGAKGLEPDIDKELAKKIIEAFKKALELA
B24: d4r5_design_ppi_197_dldesign_0_cycle1_af2pred (protein)
chain: GKVEKEVKAAAEKAKKLVEEAKKLAESGDKETAKEGMKLAEEALKLAREAGKKAKKAGVKEELVKELEKLAEEAIEVRLDGLEVLAK
B25: d4r5_design_ppi_300_dldesign_0_cycle0_af2pred (protein)
chain: SEVEEKAKKLVKEAAESTPEEAKKKGREVVELAKEHPEVAPVAAKAADEAAEVAKKKDKEVYIILAKTSAQLDAIAA
B26: d4r5_design_ppi_337_dldesign_0_cycle0_af2pred (protein)
chain: SHYEKAREYVKKAIKALKEGKEKEAKEYAKKAAEEIAKTDAEKAREIAKEMRKGVKEVGAGKVGGEMVALIQEARAEAAARNS
B27: d4r5_design_ppi_307_dldesign_0_cycle1_af2pred (protein)
chain: GAREKAREESEKIRKELREKKKEAVAYVEAYLKKKAEANPEYAAEYEAKAEKVRNGGSGTATKALKEVKAEEAAEAAAKAAAA
B28: d4r5_design_ppi_305_dldesign_0_cycle1_af2pred (protein)
chain: KEKEMKKEVKKALEEAKKAAEEAIKSGDVKKLKEAAVKAQEAATVAKYIASKAKDKEVKKEAKKAAKEALELAKKVAEEAKKAE
B29: d4r5_design_ppi_196_dldesign_0_cycle0_af2pred (protein)
chain: ALAEAVAAAAEAAAEAAKKNEVTKPIAEKLEEISKKAKELAKEAKENPELKEKAEKEAEKLREELKKLREEAKKLIAEKKAEEAAKA
B30: d4r5_design_ppi_122_dldesign_0_cycle1_af2pred (protein)
chain: DAEKIAKADKLMEEAKKLAATGKKRKEALEKYKEAAALYAEVDPALAKEAIAKGQEALSEGRENEAEKRLK
B31: d4r5_design_ppi_66_dldesign_0_cycle1_af2pred (protein)
chain: GAAEEAAKKAKEEADKAIEAAKKGEKEGAEALLKAAKKLAEAAQKALEAAAEYPEKREEFLKLAKELRKAAKEAEEKAKAEIEAKKKA
B32: d4r5_design_ppi_332_dldesign_0_cycle1_af2pred (protein)
chain: DVEALVAEAVALIAGDPADAPAARAAAEAAAAALLDATLDDPAAVALLEALAAAAAANPHMADVAATLAKALATAKKIVADQKEATS
B33: d4r5_design_ppi_64_dldesign_0_cycle1_af2pred (protein)
chain: AAAGTATAETIVNLREAEHILKLLEKNKNIPKEQAEVFIKDSEEIIKEVEEALKKGLVSKELAEKALEAAKKALEAAKKAYKK
B34: d4r5_design_ppi_53_dldesign_0_cycle0_af2pred (protein)
chain: MKEKQEEARNDAIIESAKMAGAKNPEIGKLLKKATELTLENEEGKEEAKKLIEEVAKKGEEDTAKKLEKAVEALVKKKKEEEKKKK
B35: d4r5_design_ppi_186_dldesign_0_cycle0_af2pred (protein)
chain: LEEVKEKAKEILEKAEKEMKAAKKVSEVNEIRRKGLKELAELGKSSSPEGKKIAYEKREELIEAAGEAMAKKL
B36: d4r5_design_ppi_288_dldesign_0_cycle0_af2pred (protein)
chain: MTKAENAAKILEYAAEADALGDKETAKKLRELAKKAREATAEEAKKLAKEAEKLLKEAEEKKEKEEKEEKEKKEEEEKK
B37: d4r5_design_ppi_186_dldesign_0_cycle1_af2pred (protein)
chain: VEEVKEKAEEVLKKATEAMKAAKTVEEVRKIRREGHKELRKLGEEGTPESKEIAYKYIEKLNEAAADAISKLL
B38: d4r5_design_ppi_48_dldesign_0_cycle1_af2pred (protein)
chain: KAEELLKKGEELMEEGINSENKEEGEKKVKEGAVYYKEGLIEKNPEEPVSEQVKKAKEIYEKYEKELKEKHEKK

Biological target: VTCN1, Q7Z7D3
Sequence (Q7Z7D3 whole entry): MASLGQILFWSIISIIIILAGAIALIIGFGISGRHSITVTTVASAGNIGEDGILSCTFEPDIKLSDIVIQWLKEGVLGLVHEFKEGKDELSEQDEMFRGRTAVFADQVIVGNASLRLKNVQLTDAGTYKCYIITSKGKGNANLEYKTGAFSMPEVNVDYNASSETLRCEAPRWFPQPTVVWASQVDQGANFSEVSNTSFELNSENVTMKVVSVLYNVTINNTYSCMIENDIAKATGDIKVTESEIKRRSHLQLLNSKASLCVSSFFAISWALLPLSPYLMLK

Binder	binding in a display sort
B1	not found (inactive)
B2	not found (inactive)
B3	not found (inactive)
B4	not found (inactive)
B5	not found (inactive)
B6	not found (inactive)
B7	not found (inactive)
B8	not found (inactive)
B9	not found (inactive)
B10	not found (inactive)
B11	not found (inactive)
B12	not found (inactive)
B13	not found (inactive)
B14	not found (inactive)
B15	not found (inactive)
B16	not found (inactive)
B17	not found (inactive)
B18	not found (inactive)
B19	not found (inactive)

Binder	binding in a display sort
B20	not found (inactive)
B21	not found (inactive)
B22	not found (inactive)
B23	not found (inactive)
B24	not found (inactive)
B25	not found (inactive)
B26	not found (inactive)
B27	not found (inactive)
B28	not found (inactive)
B29	not found (inactive)
B30	not found (inactive)
B31	not found (inactive)
B32	not found (inactive)
B33	not found (inactive)
B34	not found (inactive)
B35	not found (inactive)
B36	not found (inactive)
B37	not found (inactive)
B38	not found (inactive)
